“And” between values parts separate entries of the source, which are not always exact repeats. Equal values may be shown once. Records with an inconclusive call do not appear. A call without a number means that no potency is given here. Some structures have more than one record in an assay (separate samples or runs), and their calls can disagree. The source made the active and inactive calls. Calls follow the shape of the dose curve; as a rule, active = well fitted inhibition curve with a large enough effect in the repeat runs; inconclusive = weak or mixed curves, or effect the other way; inactive = no such curve, though single readings can be large or run the other way.
target: Nuclear receptor ROR-gamma (Homo sapiens) (UniProt P51449); assay: qHTS assay to identify small molecule antagonists of the retinoid-related orphan receptor gamma (ROR-gamma) signaling pathway (AID 1159521; also: nearly all actives have a fitted effect of over 50% in size; as to activity change, negative = inhibition: top concentration of the series differs between compounds); details: Tet-on RORgamma CHO cells, RORE-luciferase, 16 h; series mostly up to 92.4 µM; activity change, negative = inhibition: at the top concentration
Excerpt: U.S. Tox21 Program National Center for Advancing Translational Sciences [NCATS] NIH Chemical Genomics Center [NCGC] U.S. Environmental Protection Agency [EPA] National Institutes of Environmental Health Sciences [NIEHS] National Toxicology Program [NTP] U.S. Food and Drug Administration [FDA] Tox21 Assay Overview: Nuclear steroid hormone receptors are involved in many biological processes including inflammatory responses, cell proliferation, and apoptosis. Environmental factors or compounds disrupting these nuclear receptor pathways and gene expression may promote susceptibility to immunotoxicants and autoimmune diseases. One important group of these expression factors are the retinoid-related orphan receptors. To assess compounds that may interfere with the retinoid-related orphan receptor gamma (ROR-gamma) transcription factor, a cell-based luciferase assay was used. The CHO cell-based assay utilizes a TET-inducible ROR expression factor and ROR response element-LUC reporter gene. Reporter gene activity was induced using Doxycycline Hyclate and measured after 16 hr incubation. Tet-on ROR gamma CHO cells were used to screen against the Tox21 10K compound library for ROR gamma antagonists by quantification of decreased reporter gene activity in terms of decreased luminescence.
Tox21 Assay Protocol Summary: Tet-on ROR gamma CHO cells were dispensed at 1,000 cells in 4 uL of culture medium per well into white wall/solid bottom 1536-well plates using a Multidrop Combi (Thermo Scientific, Waltham, MA) dispenser. Following incubation at 37 C and 5% CO2 for 4 hr, 23 nL of compounds dissolved in DMSO, positive controls or DMSO only were transferred by a Pintool station (Kalypsys, San Diego, CA) and after 2 hr incubation at 37 C, one ul of 1 uM (final concentration) of Doxycycline Hyclate was added to all the wells by using a Flying Reagent Dispenser (FRD) (Aurora Discovery, San Diego, CA). After 16 hr incubation at 37 C and 5% CO2, 5 uL of ONE-Glo reagent (Promega Corporation, Madison, WI) was added to each assay plate using FRD. After 30 min incubation at room temperature, luminescence was quantified on a ViewLux plate reader (Perkin Elmer, Waltham, MA).
Potency is read from the fitted curve at half-maximal effect.

SMILES | Potency | activity change, negative = inhibition
CC(C)(O)C(=O)Nc1ccc([N+](=O)[O-])c(C(F)(F)F)c1 | 19.7 µM (active) | 
Nc1ccc([N+](=O)[O-])cc1N | 9.68 µM (active) and 30.6 µM (active) | 
NC(=O)CN1CCCC1=O | inactive | 
CCC1(c2ccc(N)cc2)CCC(=O)NC1=O (stereo not given) | inactive | 
C[N+](C)(C)C |  | 8.17% (inactive)
CCCCCCCCCCCCCl | inactive | 
Oc1ccc(Cl)cc1Cl | inactive | 
COc1ccc(C=O)cc1OC |  | -6.29% (inactive)
[CH3][Sn]([Cl])([Cl])[Cl] |  | 0.0157% (inactive)
ClC(Cl)=C(Cl)C(Cl)=C(Cl)Cl | inactive | 
C=C(C)C#N | inactive | 
CCNCC | inactive | 
CC(C)=CC1C(C(=O)OCc2cccc(Oc3ccccc3)c2)C1(C)C (stereo not given) | inactive | 
CCC[CH2][Sn]([Cl])([CH2]CCC)[CH2]CCC | 194 nM (active) and 686 nM (active) | 
CCOS(=O)(=O)OCC |  | -3.99% (inactive)
CCN(CC)C(=O)C(C)Oc1cccc2ccccc12 (stereo not given) | inactive | 
Cc1cc(Cl)ccc1N=CN(C)C | inactive | 
CCCCOC(=O)COC(=O)c1ccccc1C(=O)OCCCC | inactive | 
Clc1cccc(Cl)c1 | 30.4 µM (active) | 
CC1CC(=O)O1 (stereo not given) | inactive | 

SMILES | Potency | activity change, negative = inhibition
ClC(Cl)(Cl)c1ccccc1 | inactive | 
CC(O)CN(CC(C)O)CC(C)O (stereo not given) | inactive | 
O=P(OCCCl)(OCCCl)OCCCl | inactive | 
CN(C)c1nc(=O)n(C2CCCCC2)c(=O)n1C | inactive | 
CNC(=S)S | inactive | 
CC(C)CON=O | inactive | 
c1ccc2c(c1)Nc1ccccc1S2 | inactive | 
CC(C)COC(=O)c1ccccc1C(=O)OCC(C)C | inactive | 
CC1(C)C(C(=O)OC(C#N)c2cccc(Oc3ccccc3)c2)C1(C)C (stereo not given) | 48.9 µM (active) | 
OC(c1ccc(Cl)cc1)(c1cncnc1)c1ccccc1Cl (stereo not given) | 4.4 µM (active) and 54.5 µM (active) | 
Cc1ccc(N=CN(C)C=Nc2ccc(C)cc2C)c(C)c1 | 48.8 µM (active) and 54.4 µM (active) and inactive | 
CCC/C=N/O | inactive | 
CC1(C)Cc2cccc(O)c2O1 | inactive | 
O=C(O)CF | inactive | 
CC(C)(O)C#N | inactive | 
CN(C)P(=O)(N(C)C)N(C)C | inactive | 
O=S(=O)(O)C(F)(F)C(F)(F)C(F)(F)C(F)(F)C(F)(F)C(F)(F)C(F)(F)C(F)(F)F | inactive | 
CC(C)(C#N)N=NC(C)(C)C#N | inactive | 
ClCc1ccccn1 | inactive | 
CSc1nc(NC(C)C)nc(NC(C)C)n1 |  | -21% (inactive)

— PubChem BioAssay (Tox21)
